Source: PubChem BioAssay
A selection: hits, their analogues and other compounds. The true share with any hit is near 3.1%.
LEDGF integ inh: blockers of LEDGF/p75-dependent integrase strand transfer – biochemical, TR-FRET, high throughput, primary screen | TR-FRET IN-LEDGF/p75 DNA integration, Eu/Cy5 | inhibition, % at 3.7 µM | 370,000 tested, 0.64% active;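 active = inhibition above the screen-wide mean plus 3 SD, cut at about 13% in these data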;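 also: signal is the Cy5 over europium emission ratio at 671 and 618 nm; 0% = plate median of compound wells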
KLK7 zymogen act: proKLK7 zymogen activators, primary screen, biochemical, fluorescence intensity | purified proKLK7, EDANS-DABCYL substrate fluorescence; 100% is mature enzyme control, 0% vehicle | activation, % at 7 µM | 370,000 tested, 0.9% active | AID 652039, 2013;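 active = activation above the mean of all tested compounds plus 3 SD, computed per campaign excluding outliers beyond control limits, cut at about 13% in these data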
Neddylation inh: inhibitors of cullin neddylation, primary screen, biochemical, TR-FRET, uHTS, NAE and Ubc12; NEDD8-conjugating enzyme Ubc12 (Homo sapiens) + NEDD8-activating enzyme E1 regulatory …; calls only at 25 µM; 360,000 tested, 0.58% active; AID 651699, 2012; in the data active = inhibition above about 36%
Target sequence (P61081 whole entry, looked up): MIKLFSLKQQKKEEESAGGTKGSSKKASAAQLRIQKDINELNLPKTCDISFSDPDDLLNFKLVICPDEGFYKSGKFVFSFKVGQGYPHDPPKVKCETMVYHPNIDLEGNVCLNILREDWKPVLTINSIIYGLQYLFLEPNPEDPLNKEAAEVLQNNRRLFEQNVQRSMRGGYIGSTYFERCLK
Target sequence (Q13564 whole entry, looked up): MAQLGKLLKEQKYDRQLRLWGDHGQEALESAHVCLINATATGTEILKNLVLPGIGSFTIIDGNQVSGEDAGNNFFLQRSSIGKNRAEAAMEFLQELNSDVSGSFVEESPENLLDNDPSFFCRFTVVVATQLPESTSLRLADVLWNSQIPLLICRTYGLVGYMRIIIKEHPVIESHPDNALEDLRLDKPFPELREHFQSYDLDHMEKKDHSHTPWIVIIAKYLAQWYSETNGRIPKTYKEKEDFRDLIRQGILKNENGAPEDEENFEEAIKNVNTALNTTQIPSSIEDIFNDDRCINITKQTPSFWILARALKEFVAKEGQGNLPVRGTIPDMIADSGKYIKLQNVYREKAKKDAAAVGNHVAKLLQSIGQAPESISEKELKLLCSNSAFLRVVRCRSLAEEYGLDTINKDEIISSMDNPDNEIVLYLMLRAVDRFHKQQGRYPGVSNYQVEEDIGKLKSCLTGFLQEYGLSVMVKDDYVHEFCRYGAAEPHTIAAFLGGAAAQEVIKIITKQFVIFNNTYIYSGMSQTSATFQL
UHRF1 MBD2 ctr: UHRF1 methylated DNA binding inhibitors, primary screen, counter-screen for MBD2 inhibitor project, biochemical, TR-FRET, human UHRF1, single concentration | E3 ubiquitin-protein ligase UHRF1 (Homo sapiens), Q96T88 | 370,000 tested, 0.75% active | inhibition, % at 4.4 µM | AID 687016, 2013 | UHRF1 binding to methylated oligo; in the data active = inhibition above about 21%;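 also: UHRF1 SRA domain binding a hemimethylated CpG hairpin DNA probe; 0% = median of test compound wells and 100% = reference inhibitor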
MBD2 inh: inhibitors of MBD2 binding to methylated DNA, primary screen, biochemical, TR-FRET, DNA-binding domain, human | Methyl-CpG-binding domain protein 2 (Homo sapiens), Q9UBB5 | MBD2 binding to methylated oligonucleotide | inhibition, % at 4.4 µM | 370,000 tested, 0.31% active; in the data active = inhibition above about 13%
Rin1-Abl PPI inh: inhibitors of Rin1-Abl protein binding, primary screen, biochemical, TR-FRET; inhibition, % at 7.35 µM; 360,000 tested, 0.4% active; AID 588664, 2011; Tyrosine-protein kinase ABL1 (Homo sapiens) + Ras and Rab interactor 1 (Homo sapiens), …; in the data active = inhibition above about 5%, passing the limit was not always enough
Neddyl conf: blockade of NEDD8 conjugation to cullin – biochemical, TR-FRET, single concentration, confirmation. shares compounds with Neddylation inh. TR-FRET cullin neddylation biochemical assay. calls only at 25 µM. 1,800 tested, 13% active. AID 652217, 2013; in the data active = inhibition above about 40%;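 also: neddylation substrate is the cullin 1 ring ligase complex with SKP2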
Starred values were filed as active, the others as inactive; i = inactive; nt = not tested or not shown; + = active, no number.

SMILES | LEDGF integ inh | KLK7 zymogen act | Neddylation inh | UHRF1 MBD2 ctr | MBD2 inh | Rin1-Abl PPI inh | Neddyl conf
COc1ccc2oc(=O)c(C(=O)NCc3ccc4c(c3)OCO4)cc2c1 | 1 | 0 | i | 0 | 5 | -1 | nt
O=C(COC(=O)CCc1c[nH]c(=O)[nH]1)Nc1cccc(Cl)c1 | 2 | -1 | i | 2 | 3 | 11* | nt
CCn1ncc(/C=N\NC(=O)c2ccc3c(c2)c(C)c(C)n3Cc2ccccc2)c1C | -5 | -2 | nt | -4 | 2 | -1 | nt
CN1C[C@@H]2C(c3ccccc3)C3(c4ccc(C#N)cc4)CC2(C3)[C@H]1c1ccccc1 (stereo partly drawn) | 2 | 0 | i | 3 | -2 | 2 | nt
CCc1ccc2c(c1)C(=O)C[C@]1(CCC[C@H](C)C1)O2 | -1 | -6 | + | -2 | -4 | -2 | i
CCCCCCSc1ccc(-c2nc3ccc(Cl)cn3c2NC2CCCCC2)cc1 | -1 | 0 | i | 0 | -2 | -3 | nt
COc1cccc(/C=C/C(=O)OCC(=O)Nc2ccccc2Sc2ccccc2)c1 | -1 | -2 | + | -1 | 6 | -2 | i
Cc1ccc2oc(=O)c3cc(C(=O)NCCCN4CCCC(C)C4)sc3c2c1 (stereo not drawn) | 0 | 0 | i | -16 | 0 | -5 | nt
Nc1ncnc2c1ncn2[C@@H]1O[C@H](COP(=O)(O)O)[C@@H](O)[C@H]1O | -5 | 0 | + | 0 | 1 | 0 | +
COc1ccc(CCNC(=O)c2ccc3nc4cc(Cl)ccc4c(=O)n3c2)cc1OC | 5 | -1 | + | -6 | -3 | 2 | i
N#Cc1nc(-c2ccc(F)cc2)oc1NCc1ccco1 | 7 | 3 | nt | 1 | 3 | -2 | nt
Cc1ccc(/C=N/NC(=O)c2cccc(S(=O)(=O)Nc3cccc(Cl)c3)c2)o1 | -2 | 0 | + | 7 | 2 | 4 | i
C#CCN(C(=O)C1CCC(=O)N(CCc2cccc(F)c2)C1)C1CCCCC1 (stereo not drawn) | 2 | 0 | i | -1 | -3 | 3 | nt
COc1cc(-c2nnc(CSc3nnc(Nc4ccc(C(C)C)cc4)s3)o2)cc(OC)c1OC | -2 | 4 | + | -4 | -2 | 1 | i
Cn1nc(C(F)(F)F)c(-c2cccc(C(F)(F)F)c2)c1NC(=O)c1ccco1 | 2 | 0 | + | -2 | -5 | 1 | i
O=C(Cn1cnc2sc(-c3ccccc3)cc2c1=O)NCc1ccco1 | 11 | -1 | i | 50* | 10 | -3 | nt
O=C(CC1CCCC1)N[C@@H](Cc1cccnc1)C(=O)N1CCC[C@H]1C(=O)NCCc1ccccc1Cl | 1 | 0 | nt | 2 | 6 | nt | nt
Nc1nnc(-c2cc3ccccc3oc2=O)s1 | -1 | -69 | + | -13 | -7 | -9 | +
O=C(NCc1ccccc1)c1cc(C2COCCN2C(=O)C/C=C/c2ccccc2)on1 (stereo not drawn) | -2 | 0 | i | 4 | -2 | -4 | nt
COc1ccccc1-c1nnc(N)s1 | -3 | 0 | + | -2 | 2 | 2 | i
Cc1cc(C)cc(NC(=O)c2sc3nc4n(c(=O)c3c2C)CCC4)c1 | 0 | 0 | i | 2 | -3 | 1 | nt
CCCCn1nnnc1C(CCSC)N1CCN(C/C=C/c2ccccc2)CC1 (stereo not drawn) | 2 | 0 | i | 0 | -5 | -1 | nt
Cc1ccc2nc3c(cc(C(=O)NCCc4ccccc4)c(=N)n3CCN3CCOCC3)c(=O)n2c1 | nt | nt | nt | nt | nt | -8 | nt
CCOc1ccccc1CNc1ccc(N2CCOCC2)c(C(=O)O)c1 | nt | nt | + | nt | nt | 2 | i
Cc1sc2ncnc(N/N=C/c3ccc(O)cc3)c2c1C | -3 | -1 | i | -3 | 0 | -2 | nt
SMILES | LEDGF integ inh | KLK7 zymogen act | Neddylation inh | UHRF1 MBD2 ctr | MBD2 inh | Rin1-Abl PPI inh | Neddyl conf
Cc1ccc(Oc2nc3c(C)cccn3c(=O)c2/C=C(\C#N)C(N)=O)cc1 | 2 | 8 | + | 3 | 2 | -2 | i
CN(C)c1ccc(NC(=O)Nc2cccc3ccccc23)cc1 | 0 | 0 | i | 0 | 2 | -1 | nt
CC(=O)C(C)Oc1ccc2c3c(c(=O)oc2c1)CCCC3 (stereo not drawn) | 4 | 1 | nt | 1 | 6 | -5 | nt
O=c1cc(-c2ccccc2)c2ccc(O)c(CN3CCCCC3)c2o1 | 1 | 11 | + | 0 | -5 | -1 | i
COC(=O)[C@]12C[C@H](CC(=O)NCc3cccs3)C(=O)N(Cc3ccccc3)C1=C[C@H](C1CCCC1)O[C@@H]2C | -2 | 1 | nt | 1 | 5 | nt | nt
CCCc1c(O)c2ccccc2[nH]c1=O | 1 | 2 | + | 0 | -1 | -2 | i
CCCC(C(=O)NC1CCCC1)N(CC1CCCO1)C(=O)c1snc(C(N)=O)c1N (stereo not drawn) | 2 | 3 | + | 6 | -3 | 1 | i
CC1=C(C(=O)N(C(C)C)C(C)C)CC(CC(=O)NC2CCCCC2)C(=O)N1Cc1ccc(F)cc1 (stereo not drawn) | 4 | 0 | i | 1 | -3 | 5 | nt
Cn1cc(C(=O)NCC(=O)Nc2ccccc2Br)cn1 | 0 | 0 | i | 1 | 2 | 1 | nt
CCCN(CCC)CCCNC(=O)c1cc2c(-c3ccc(OC)c(OC)c3)nn(C)c2s1 | -4 | -3 | + | 23* | 7 | 0 | i
CN(CCO)C1CN(Cc2cn(Cc3ccccc3F)nn2)S(=O)(=O)C1 (stereo not drawn) | 4 | 0 | nt | 0 | 1 | nt | nt
CCc1nnc(NC(=O)c2ccc(OCc3c(C)noc3C)c(OC)c2)s1 | 1 | 1 | i | -3 | 2 | 1 | nt
Nc1c(C(=O)N/N=C/c2cccnc2)oc2nc(-c3ccccc3)cc(-c3ccco3)c12 | 5 | -3 | + | -5 | -7 | -2 | i
CCN(CC)C(=O)[C@H]1C[C@H](CC(=O)NCCc2ccccn2)C(=O)N2CCc3c([nH]c4ccc(Cl)cc34)[C@]12C | 0 | 0 | i | -3 | -5 | 0 | nt
CCn1nc(NC(C)=O)c2cc3cccc(C)c3nc21 | 0 | 2 | nt | -3 | -5 | -3 | nt
COc1ccc(-c2csc(NC(=O)c3cc(-c4cccs4)nc4ccccc34)n2)c(OC)c1 | 6 | 0 | + | -1 | 0 | -3 | i
